Experimental data: the OligoGym collection

Assays:
Experiment in all cases: pooled miR-30 sensor sort-seq; sequence = guide strand
Settings in all cases: shRNA
DEXI = target: DEXI
DEF6 = target: DEF6
DENND3 = target: DENND3
DEK = target: DEK
DHX35 = target: DHX35
DHPS = target: DHPS
DHCR7 = target: DHCR7
Note: reference of the scale not given here.

## TAAACATCCATCGCAGCTGCAA
DEXI
  sensor-assay potency score (higher = more potent): -0.291

## TTGTGTAGGGACGTCTTCCCCT
DEF6
  sensor-assay potency score (higher = more potent): -0.678

## TTGATGATGTAGATGACGGAGT
DENND3
  sensor-assay potency score (higher = more potent): -0.511

## TTTTACTTTTAGAAGTAGCTTT
DEK
  sensor-assay potency score (higher = more potent): 0.164

## TTCATCTGGACATTCCAGTGTT
DEF6
  sensor-assay potency score (higher = more potent): 0.421

## TTCAGCTGCATCAACTGCTTCA
DEF6
  sensor-assay potency score (higher = more potent): 0.367

## TACAGGATCAGCACATTGACGA
DEXI
  sensor-assay potency score (higher = more potent): 0.243

## TTCCACACCAGCACCATGCCGT
DENND3
  sensor-assay potency score (higher = more potent): -0.0924

## TTATCGTCCGTGGACTTGGAGT
DENND3
  sensor-assay potency score (higher = more potent): -1.3

## TTCTTTATCTTCATCATCTGAA
DEK
  sensor-assay potency score (higher = more potent): 0.212

## TTAATGAGGACACAGTGCCTGG
DEK
  sensor-assay potency score (higher = more potent): -0.975

## TAAAATATGATTCCTAAGCTTG
DHX35
  sensor-assay potency score (higher = more potent): -0.148

## TTGATGTAAACAGCGTAGTCGG
DHPS
  sensor-assay potency score (higher = more potent): -0.879

## TGAGGTTGGATGTATATCCCAG
DHPS
  sensor-assay potency score (higher = more potent): -0.155

## TCTTCATCCTGTGACAGTGGTT
DHPS
  sensor-assay potency score (higher = more potent): -0.839

## TTGGTTGCTTGGAAGCCGGTGG
DHPS
  sensor-assay potency score (higher = more potent): -0.209

## TATCCCAGGAAAATGGTGCAGC
DHPS
  sensor-assay potency score (higher = more potent): -0.649

## TTCTTCTCGATCATGGCATTGA
DHPS
  sensor-assay potency score (higher = more potent): -0.43

## TGAATTTGCAGTCTCTGGCGCT
DHCR7
  sensor-assay potency score (higher = more potent): 0.0615

## TAGAATGAAACCTCGCTGCATT
DHX35
  sensor-assay potency score (higher = more potent): -0.528

## ATTGACTTGCTGTACAGCGCGC
DHPS
  sensor-assay potency score (higher = more potent): -0.633

## TTGACTTGCTGTACAGCGCGCC
DHPS
  sensor-assay potency score (higher = more potent): 0.283

## TTGCCTGTGAATTTGCAGTCTC
DHCR7
  sensor-assay potency score (higher = more potent): -0.449

## TTTCCGATCCTATTGATCCCGT
DHPS
  sensor-assay potency score (higher = more potent): -0.549

## TTGTGCTGCACAAGGTAGCGAA
DHPS
  sensor-assay potency score (higher = more potent): -0.894

## TAGCTGACCAAAAAGTAGGGGA
DHPS
  sensor-assay potency score (higher = more potent): 0.0141

## TCGGGCGGCAACGTCGAGCTGT
DHPS
  sensor-assay potency score (higher = more potent): -0.875

## TTGAAGAACAGCTTGAAGTCAA
DHCR7
  sensor-assay potency score (higher = more potent): 0.748

## TAGGAATGGAAGAAGATCATGT
DHPS
  sensor-assay potency score (higher = more potent): 0.621

## AAAGGTTTCAGCCACAAGCAGG
DHPS
  sensor-assay potency score (higher = more potent): -1.41

## TATTGATCCCGTTCTCCCGGAG
DHPS
  sensor-assay potency score (higher = more potent): -0.362

## TTGTAAAAGAAATTGCCTGTGA
DHCR7
  sensor-assay potency score (higher = more potent): 0.127

## TTGCTGTACAGCGCGCCCGAAG
DHPS
  sensor-assay potency score (higher = more potent): -1.67

## TTGACCATGGCGAAGGTGGAGA
DHCR7
  sensor-assay potency score (higher = more potent): -0.859

## TAAACAGCGTAGTCGGCCCCGT
DHPS
  sensor-assay potency score (higher = more potent): -0.782

## TTAAACTCGATGCCCATCATGT
DHCR7
  sensor-assay potency score (higher = more potent): -0.575

## TTCTGCTCCATCACCATCTGGT
DHPS
  sensor-assay potency score (higher = more potent): 0.0359

## TTGAAACTTGACAAGAAGCTTT
DHX35
  sensor-assay potency score (higher = more potent): 0.0953

## TAGGAAGATGACGCTCGCCAGT
DHCR7
  sensor-assay potency score (higher = more potent): -1.46

## TTCATTCGTAGAGACATGCTTG
DHX35
  sensor-assay potency score (higher = more potent): 0.0862

## AACAGCTTGAAGTCAAACCACT
DHCR7
  sensor-assay potency score (higher = more potent): -1.51

## TCGAGCTGTGCTTTAGCACGGC
DHPS
  sensor-assay potency score (higher = more potent): -0.48
